Read-out in assay [1]: Interleukin-8 (IL8), CXCL8 (gene 3576)
Nature of the assay: BSK_CASM3C_IL8: BioMAP Diversity Plus: CASM3C Assay for Interleukin-8 (IL8) Biomarker Activity (AID 2283042).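 Also: IL-8 protein level quantified by ELISA.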 To be noted: primary human coronary artery smooth muscle cells; actives raise or lower the signal.

Read-out in assay [2]: Human Leukocyte Antigen - DR isotype (HLADR), HLA-DRA (gene 3122)
Nature of the assay: BSK_CASM3C_HLADR: BioMAP Diversity Plus: CASM3C Assay for Human Leukocyte Antigen - DR isotype (HLADR) Biomarker Activity (AID 2283043).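 Also: cell-surface HLA-DR protein level quantified by ELISA.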 To be noted: primary human coronary artery smooth muscle cells; actives raise or lower the signal.

Read-out in assay [3]: Macrophage colony-stimulating factor (MCSF), CSF1 (gene 1435)
Nature of the assay: BSK_CASM3C_MCSF: BioMAP Diversity Plus: CASM3C Assay for Macrophage colony-stimulating factor (MCSF) Biomarker Activity (AID 2283044).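 Also: M-CSF protein amount quantified by ELISA after 24 h exposure.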 To be noted: primary human coronary artery smooth muscle cells; actives raise or lower the signal.

Read-out in assay [4]: Low-density lipoprotein receptor (LDLR), LDLR (gene 3949)
Nature of the assay: BSK_CASM3C_LDLR: BioMAP Diversity Plus: CASM3C Assay for Low-density lipoprotein receptor (LDLR) Biomarker Activity (AID 2283045).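 Also: LDLR protein level on the cell surface quantified by ELISA.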 To be noted: primary human coronary artery smooth muscle cells; actives raise or lower the signal.

Read-out in assay [5]: Monocyte Chemoattractant Protein-1 (MCP1), CCL2 (gene 6347)
In words: BSK_CASM3C_MCP1: BioMAP Diversity Plus: CASM3C Assay for Monocyte Chemoattractant Protein-1 (MCP1) Biomarker Activity (AID 2283046).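 Also: MCP-1 level quantified by ELISA 24 h after dosing.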 To be noted: primary human coronary artery smooth muscle cells; actives raise or lower the signal.

Assay [6] is described as follows: BSK_CASM3C_Proliferation: Cell Proliferation Assessment in the BioMAP Diversity Plus: CASM3C Assay (AID 2283047).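 Also: sulforhodamine B total protein stain as relative cell number at 560 nm; sub-confluent cells exposed 48 h before staining; fitted both ways against DMSO so gain or loss of cell number.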 To be noted: primary human coronary artery smooth muscle cells.
Read-out in assay [7]: Monokine induced gamma interferon (MIG), CXCL9 (gene 4283)
In words: BSK_CASM3C_MIG: BioMAP Diversity Plus: CASM3C Assay for Monokine induced gamma interferon (MIG) Biomarker Activity (AID 2283048).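 Also: MIG protein level measured by ELISA.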 To be noted: primary human coronary artery smooth muscle cells; actives raise or lower the signal.

Read-out in assay [8]: serum amyloid A (SAA), SAA1 (gene 6288)
In words: BSK_CASM3C_SAA: BioMAP Diversity Plus: CASM3C Assay for serum amyloid A (SAA) Biomarker Activity (AID 2283049). To be noted: primary human coronary artery smooth muscle cells; actives raise or lower the signal.

Assay [9] is described as follows: BSK_CASM3C_SRB: Viability Assessment in the BioMAP Diversity Plus: CASM3C Assay (AID 2283050).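 Also: total protein by SRB staining as cytotoxicity measure in parallel cultures; cells exposed to compound for 24 h.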 To be noted: primary human coronary artery smooth muscle cells.
Read-out in assay [10]: Thrombomodulin, THBD (gene 7056)
Nature of the assay: BSK_CASM3C_Thrombomodulin: BioMAP Diversity Plus: CASM3C Assay for Thrombomodulin Biomarker Activity (AID 2283051).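 Also: thrombomodulin protein level measured by ELISA 24 h after dosing.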 To be noted: primary human coronary artery smooth muscle cells; actives raise or lower the signal.

Read-out in assay [11]: Tissue Factor, F3 (gene 2152)
In words: BSK_CASM3C_TissueFactor: BioMAP Diversity Plus: CASM3C Assay for Tissue Factor Biomarker Activity (AID 2283052).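 Also: cell surface tissue factor protein level read by ELISA.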 To be noted: primary human coronary artery smooth muscle cells; actives raise or lower the signal.

Read-out in assay [12]: Interferon-gamma inducible Protein 10 (IP10), CXCL10 (gene 3627)
Nature of the assay: BSK_hDFCGF_IP10: BioMAP Diversity Plus: hDFCGF Assay for Interferon-gamma inducible Protein 10 (IP10) Biomarker Activity (AID 2283053). To be noted: primary human foreskin fibroblasts; actives raise or lower the signal. The essentials: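 IP-10 levels, quantified by ELISA, are taken from human foreskin fibroblast cultures 24 h after chemical treatment, with DMSO serving as negative control and baseline for bidirectional analysis.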

Read-out in assay [13]: Urokinase-type plasminogen activator receptor (uPAR), PLAUR (gene 5329)
In words: BSK_CASM3C_uPAR: BioMAP Diversity Plus: CASM3C Assay for Urokinase-type plasminogen activator receptor (uPAR) Biomarker Activity (AID 2283054).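 Also: cell-surface uPAR protein level quantified by ELISA.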 To be noted: primary human coronary artery smooth muscle cells; actives raise or lower the signal.

Read-out in assay [14]: Vascular cell adhesion molecule 1 (VCAM1), VCAM1 (gene 7412)
Nature of the assay: BSK_CASM3C_VCAM1: BioMAP Diversity Plus: CASM3C Assay for Vascular cell adhesion molecule 1 (VCAM1) Biomarker Activity (AID 2283055).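 Also: VCAM-1 protein level quantified by ELISA on the cells.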 To be noted: primary human coronary artery smooth muscle cells; actives raise or lower the signal.

Read-out in assay [15]: Collagen III, COL3A1 (gene 1281)
Nature of the assay: BSK_hDFCGF_CollagenIII: BioMAP Diversity Plus: hDFCGF Assay for Collagen III Biomarker Activity (AID 2283056). To be noted: primary human foreskin fibroblasts; actives raise or lower the signal. In outline: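 Human foreskin primary fibroblasts were exposed to test chemicals for 24 h, after which collagen III was quantified by ELISA. Activity was fitted bidirectionally against DMSO as negative control and baseline.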

Read-out in assay [16]: Epidermal growth factor receptor (EGFR), EGFR (gene 1956)
Nature of the assay: BSK_hDFCGF_EGFR: BioMAP Diversity Plus: hDFCGF Assay for Epidermal growth factor receptor (EGFR) Biomarker Activity (AID 2283057). To be noted: primary human foreskin fibroblasts; actives raise or lower the signal. The essentials:
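Measured by ELISA: EGFR levels on primary human foreskin fibroblasts 24 h after chemical treatment, analysed relative to DMSO with bidirectional fitting.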

Read-out in assay [17]: Interleukin-8 (IL8), CXCL8 (gene 3576)
Nature of the assay: BSK_hDFCGF_IL8: BioMAP Diversity Plus: hDFCGF Assay for Interleukin-8 (IL8) Biomarker Activity (AID 2283058). To be noted: primary human foreskin fibroblasts; actives raise or lower the signal. The essentials:
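hDFCGF human dermal fibroblasts; 24 h chemical exposure; IL-8 by ELISA; bidirectional curve fit vs DMSO baseline; gain or loss of signal scored.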

Assay [18] can be described thus: BSK_hDFCGF_Proliferation: Cell Proliferation Assessment in the BioMAP Diversity Plus: hDFCGF Assay (AID 2283059).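 Also: curves fitted for both rise and fall of signal versus DMSO baseline.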 To be noted: primary human foreskin fibroblasts. In outline: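 This proliferation readout used SRB total-protein staining of human foreskin fibroblasts […], normalized to DMSO with bidirectional curve fitting.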
The nature of assay [19]: BSK_hDFCGF_SRB: Viability Assessment in the BioMAP Diversity Plus: hDFCGF Assay (AID 2283061).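 Also: cells exposed to compound for 24 h before the read.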 To be noted: primary human foreskin fibroblasts. In outline:
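Human foreskin primary fibroblasts were treated with compound and assessed 24 h after dosing. Total protein was measured by sulforhodamine B staining (0.1% SRB after 10% TCA fixation, 560 nm read) as a cytotoxicity marker, with bidirectional fitting against DMSO baseline.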

Read-out in assay [20]: Macrophage colony-stimulating factor (MCSF), CSF1 (gene 1435)
In words: BSK_hDFCGF_MCSF: BioMAP Diversity Plus: hDFCGF Assay for Macrophage colony-stimulating factor (MCSF) Biomarker Activity (AID 2283060). To be noted: primary human foreskin fibroblasts; actives raise or lower the signal. In outline:
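Human foreskin primary fibroblasts were treated with test chemical for 24 h, and M-CSF was then measured by ELISA. Data were fitted bidirectionally against DMSO as the negative control and activity baseline.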

Values joined by “and” are separate entries in the source; they are usually repeats but may differ in a detail not shown here. Equal entries are not always repeated. More than one record can exist for a structure, and the calls need not agree. Active and inactive are the calls of the source. The calls were made as follows: active = hit-call score of the fitted dose curve at least 0.9, where 1 is the maximum; inactive = score below 0.9.

Take `CC=Cc1ccc(OCC)c(O)c1`: the outcome in [1], in [2], in assay [3], in assay [4], in [5] and in [6] was inactive. Moreover, the result in assay [7], in assay [8], in assay [9], in assay [10], in assay [11] and in assay [12] was inactive. Moreover, the outcome in [13], in assay [14], in [15], in [16], in assay [17] and in assay [18] was inactive. The outcome in assay [19] was inactive.
For the molecule `CS(=O)(=O)OCCCCOS(C)(=O)=O`, the result in assay [1], in assay [2], in assay [3], in [4], in [5] and in assay [6] was inactive. Also, the outcome in [7], in [8], in assay [9], in [10], in assay [11] and in assay [12] was inactive. For the same molecule, the outcome in [13], in [14], in [15], in [16], in [17] and in assay [18] was inactive. The outcome in assay [20] and in assay [19] was inactive.
As to `CCCCOC(=O)CCCCCCCC(=O)OCCCC`, the outcome in [1], in assay [2], in assay [3], in assay [4], in assay [5] and in assay [6] was inactive. Further, the result in [7], in assay [8], in assay [9], in assay [10], in assay [11] and in assay [12] was inactive. For the same molecule, the result in assay [13], in assay [14], in assay [15], in [16], in assay [17] and in assay [18] was inactive. The outcome in [19] was inactive.
Turning to `CC(CN=Cc1ccccc1O)N=Cc1ccccc1O` (stereo unspecified), the result in [1], in assay [2], in [3], in [4], in assay [5] and in [6] was inactive. The result in assay [7], in assay [8], in [9], in assay [10], in assay [11] and in assay [12] was inactive. Further, the outcome in [13], in assay [14], in [15], in assay [16], in assay [17] and in assay [18] was inactive. Further, the outcome in assay [19] was inactive. For the same molecule, the AC50 is 20 µM (active) in [4] and 1.64 µM (active) in assay [6].
Turning to `CC1(C)CCC[C@]2(C)[C@H]3CCO[C@]3(C)CC[C@@H]12`, the AC50 is 33 µM (active) in assay [1]; 34.9 µM (active) and 32.9 µM (active) in assay [2]; 20 µM (active) in [3]; 33.4 µM (active) and 33.3 µM (active) in assay [5]; 36.3 µM (active) and 36.8 µM (active) in [6]; 30.4 µM (active) and 31.2 µM (active) in assay [7]. Further, the half-maximal activity concentration (AC50) in [8] was 34.2 µM (active) and 31.3 µM (active); in assay [9], 34.5 µM (active) and 35.3 µM (active); in assay [11], 1.65 µM (active); in assay [12], 36.5 µM (active) and 37.9 µM (active); in assay [13], 34 µM (active) and 31.4 µM (active); in assay [14], 34.1 µM (active) and 33.7 µM (active). Further, the AC50 is 31.4 µM (active) and 30.6 µM (active) in assay [15]; 32 µM (active) and 33 µM (active) in [16]; 37.9 µM (active) and 35.9 µM (active) in [17]; 12.1 µM (active) and 30.5 µM (active) in assay [18]; 33.8 µM (active) and 36.4 µM (active) in assay [19]. The result in [1], in assay [3], in assay [4], in assay [10] and in assay [11] was inactive.

The term AC50 denotes the concentration at which the activity in the assay is half-maximal.

The values are drawn from PubChem BioAssay (EPA / NIEHS).
